The values below come from PubChem BioAssay (Tox21).

Unmarked numbers belong to inactive results. Inconclusive results are not listed. The source made the active and inactive calls. Unless noted, the call rests on the fitted dose curve; in most records, active means well fitted curve in the direction sought with a large enough effect in the repeat runs; inconclusive means weak or mixed curves; inactive means no such curve, though single readings can be large; an effect the other way counts as inactive or inconclusive.

Assay [1] is described as follows: qHTS assay to identify small molecule antagonists of the estrogen related receptor (ERR) signaling pathway from Tox21 library - cell viability counter screen (AID 1224834). Further: nearly all actives have a fitted effect of over 30% in size. The method, boiled down:
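CellTiter-Fluor fluorescence, read after 30 min at 37 C, measures viability of ERR cells. Cells plated at 2,000/well and incubated 6 h before pin-tool compound addition, then exposed 17.5 hours at 37 C.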

Assay [2] deals with Luciferin 4-monooxygenase (Photinus pyralis) (UniProt P08659). The experiment in a line: qHTS assay to identify small molecule inhibitors of firefly luciferase (AID 1224835). Further: nearly all actives have a fitted effect of over 25% in size. A digest of the protocol: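 Quantitative HTS format; KM concentrations of both substrates. Purified P. pyralis FLuc activity quantified from luminescence images.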
The nature of assay [3]: qHTS assay to identify small molecule agonists of the constitutive androstane receptor (CAR) signaling pathway - cell viability counter screen (AID 1224836). Further: nearly all actives have a fitted effect of over 45% in size. A digest of the protocol: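 HepG2 cells stably carrying hCAR and a CYP2B6-2.2kb reporter were plated 4 h, then given compounds at 15 concentrations plus PK11195 (final 0.75 uM). After 23 h at 37 C, viability was read by CellTiter-Fluor fluorescence.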

Assay [4] can be described thus: qHTS assay to identify small molecule antagonists of the constitutive androstane receptor (CAR) signaling pathway - cell viability counter screen (AID 1224837). Further: nearly all actives have a fitted effect of over 45% in size. A digest of the protocol: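 Cytotoxicity counter-screen: CellTiter-Fluor fluorescence after 23 h compound exposure (15-point qHTS) in double-stable HepG2-CYP2B6-hCAR cells, with 50 nM CITCO added.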
Assay [5] addresses Nuclear receptor subfamily 1 group I member 3 (Homo sapiens) (UniProt Q14994). The experiment in a line: qHTS assay to identify small molecule antagonists of the constitutive androstane receptor (CAR) signaling pathway (AID 1224838). Further: nearly all actives have a fitted effect of over 40% in size. A digest of the protocol: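 Antagonism measured as luciferase signal (ONE-Glo, 30 min, room temperature) in CAR-stimulated cells: HepG2-CYP2B6-hCAR double-stable line exposed 24 hr at 37 C to compound in a 15-point series plus 50 nM CITCO.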

Assay [6] shares this target. The experiment in a line: qHTS assay to identify small molecule agonists of the constitutive androstane receptor (CAR) signaling pathway (AID 1224839). Further: nearly all actives have a fitted effect of over 15% in size. Further: potency means the concentration at half of the fitted maximal effect. The method, boiled down:
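HepG2 cells stably expressing hCAR and a CYP2B6-2.2kb luciferase reporter were treated with compounds at 15 concentrations plus 0.75 uM PK11195 (final) for 24 h at 37 C; luminescence was read after ONE-Glo addition.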

Assay [7] in a line: qHTS assay to identify small molecule antagonists of the estrogen related receptor signaling pathway with the pleiotropic PPARgamma coactivator (PGC) from Tox21 10K library - cell viability counter screen (AID 1224840; active means well fitted cell-killing curve with a large enough effect in the repeat runs, not every such curve was filed as active; further: nearly all actives have a fitted effect of over 40% in size). A digest of the protocol:
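Counter-screen for cytotoxicity: after 17.5 h compound exposure at 37 C, CellTiter-Fluor reagent added to PGC/ERR cells for 30 min and fluorescence read. Cells were seeded at 2,000 per well 6 h before dosing.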

Assay [8] in a line: qHTS assay to identify small molecule antagonists of the estrogen related receptor signaling pathway with the pleiotropic PPARgamma coactivator (PGC) from Tox21 10K library (AID 1224841; call rule not given here; further: actives are mostly falling curves and most rising ones were filed inactive; nearly all actives have a fitted effect of over 50% in size). A digest of the protocol:
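Luminescence (One-Glo, 30 min at room temperature) after 18 h compound treatment at 37 C of PGC/ERR reporter cells plated at 2,000 cells/well and settled 6 h beforehand.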

Assay [9] in a line: qHTS assay to identify small molecule agonists of the estrogen related receptor signaling pathway with the pleiotropic PPARgamma coactivator (PGC) from Tox21 10K library (AID 1224842). Further: nearly all actives have a fitted effect of over 15% in size. The method, boiled down:
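PGC/ERR reporter cells (NTP line) were seeded 2,000 per well, rested 6 h at 37 C/5% CO2, then pin-dosed with compounds in DMSO for 18 h at 37 C; luciferase read by One-Glo luminescence after 30 min at room temperature.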

The nature of assay [10]: qHTS assay to identify small molecule agonists of the hypoxia (HIF-1) signaling pathway - cell viability counter screen (AID 1224844; calls by dose curve; further: nearly all actives have a fitted effect of over 50% in size). The method, boiled down:
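Cytotoxicity measured by CellTiter-Glo ATP luminescence in the wells also read for beta-lactamase signal. Cells were HRE-bla ME-180 (2,000/well, 0.5% dialyzed FBS), exposed to compounds for 17 h at 37C.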

The nature of assay [11]: qHTS assay to identify small molecule agonists of H2AX (AID 1224845; active means well fitted activation curve with a large enough effect in the signal ratio in the repeat runs, not every such curve was filed as active; the % refers to the signal ratio). A digest of the protocol:
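Wild-type CHO-K1 cells plated overnight, then exposed 3 hr at 37C to compounds at 15 concentrations (0.76% DMSO). Lysed, then HTRF anti-pH2AX(S139)-cryptate/anti-H2AX-d2 detection after 24 hr at room temperature; emissions 665 and 620 nm.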

Assay [12] is described as follows: qHTS assay to identify small molecule agonists of H2AX - cell viability counter screen (AID 1224847; calls by dose curve; further: top concentration of the series differs between compounds; nearly all actives have a fitted effect of over 30% in size). The method, boiled down:
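Wild-type CHO-K1 cells (10% FBS medium) were plated overnight at 37C, exposed to compounds at 15 concentrations for 3 hr at 37C (0.76% DMSO final), and viability was read as CellTiter-Glo luminescence after 30 min at room temperature.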

The nature of assay [13]: qHTS assay to identify small molecule antagonists of the estrogen related receptor (ERR) signaling pathway from Tox21 library (AID 1224848). Further: nearly all actives have a fitted effect of over 50% in size. A digest of the protocol: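 Tox21 10K compounds in DMSO tested for ERR pathway antagonism in NTP's ERR cell line; 18 h, 37 C exposure; ONE-Glo luminescence.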
Assay [14] can be described thus: qHTS assay to identify small molecule agonists of the estrogen related receptor (ERR) signaling pathway from Tox21 library (AID 1224849; calls by dose curve; further: nearly all actives have a fitted effect of over 15% in size). To be noted: ERR reporter cell line, ONE-Glo luciferase, 18 h; at 92.4 µM (top of the series) unless noted. A digest of the protocol: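 Luminescent agonist read-out (One-Glo, 30-minute room-temperature incubation) following 18-hour compound treatment at 37 C of the ERR cell line, which had been plated 6 hours before dosing.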

A short description of assay [15]: qHTS RealTime-Glo MT Cell Viability Assay in HepG2 cells - 24 hour (AID 1224867). Further: nearly all actives have a fitted effect of over 50% in size. A digest of the protocol: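 HepG2 cells were seeded at 600 cells/well together with NanoLuc luciferase and a cell-permeant prosubstrate, preincubated 5 h at 37 C/5% CO2, then pin-dosed with compounds in DMSO. Nonlytic luminescence from viable cells was read at each time point.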
Assay [16] is described as follows: qHTS RealTime-Glo MT Cell Viability Assay in HEK293 cells - 32 hour (AID 1224868). The method, boiled down: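 HEK293 cells were seeded at 600 cells/well together with NanoLuc luciferase and cell-permeant prosubstrate, preincubated 5 h at 37 C/5% CO2, then given compound in DMSO by pintool. Luminescence from viable-cell prosubstrate reduction was read repeatedly over 40 h.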

Assay [17] is described as follows: A CellTox Green Cytotoxicity Assay to monitor cytotoxicity in HEK293 cells - 0 hour (AID 1224869). Further: nearly all actives have a fitted effect of over 50% in size. A digest of the protocol:
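Fluorescence from a DNA-binding dye excluded by viable cells was measured repeatedly in the same HEK293 wells (600 cells/well) during continuous compound exposure at 37 C. Each assay gives one read point: 0, 8, 16, 24, 32 or 40 h.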

Assay [18] has as its target Thyrotropin receptor (Homo sapiens) (UniProt P16473). The experiment in a line: qHTS assay to identify small molecule agonists of the thyroid stimulating hormone receptor (TSHR) signaling pathway (AID 1224843; calls by dose curve; further: nearly all actives have a fitted effect of over 45% in size; further: potency means the concentration at half of the fitted maximal effect). A digest of the protocol: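 Using 15 concentrations per compound in triplicate, cAMP production was monitored in TSHR-HEK293 cells after 30 min compound incubation at RT; HTRF reagents followed, with fluorescence intensity recorded after 1 h.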

Assay [19] can be described thus: qHTS assay to identify small molecule agonists of the hypoxia (HIF-1) signaling pathway (AID 1224846; active means well fitted activation curve with a large enough effect in the signal ratio in the repeat runs, not every such curve was filed as active; the % refers to the signal ratio). A digest of the protocol: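 Compounds added to ME-180 cells carrying hypoxia-response-element beta-lactamase reporter (0.5% dialyzed FBS, 5 h preplating), 17 h at 37C; agonist activity detected by CCF4-AM B/G FRET read-out.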
On the % scale 0 is the no-effect control and ±100 the full control effect.

Chain of Thyrotropin receptor (Homo sapiens) (P16473 whole entry, looked up): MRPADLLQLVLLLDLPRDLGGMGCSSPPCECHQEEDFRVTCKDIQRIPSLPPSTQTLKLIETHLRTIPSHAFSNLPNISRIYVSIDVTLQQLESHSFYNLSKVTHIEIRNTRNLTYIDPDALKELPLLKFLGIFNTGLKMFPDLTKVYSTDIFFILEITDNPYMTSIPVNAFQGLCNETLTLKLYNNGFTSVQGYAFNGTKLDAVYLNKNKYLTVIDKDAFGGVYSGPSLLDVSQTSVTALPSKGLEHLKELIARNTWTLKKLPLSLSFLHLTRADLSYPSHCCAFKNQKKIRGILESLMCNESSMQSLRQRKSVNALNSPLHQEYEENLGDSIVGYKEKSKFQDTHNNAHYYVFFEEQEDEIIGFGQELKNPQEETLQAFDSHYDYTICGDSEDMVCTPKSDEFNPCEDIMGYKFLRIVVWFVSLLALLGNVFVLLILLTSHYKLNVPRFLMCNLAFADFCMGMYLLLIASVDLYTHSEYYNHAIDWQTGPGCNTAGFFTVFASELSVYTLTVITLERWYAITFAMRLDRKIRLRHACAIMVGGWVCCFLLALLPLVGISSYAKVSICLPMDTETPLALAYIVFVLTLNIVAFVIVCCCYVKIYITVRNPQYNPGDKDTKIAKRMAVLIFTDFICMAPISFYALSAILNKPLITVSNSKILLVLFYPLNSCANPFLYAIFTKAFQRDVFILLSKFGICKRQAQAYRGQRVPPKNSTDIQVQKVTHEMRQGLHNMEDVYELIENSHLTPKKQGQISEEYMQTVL
Chain of Nuclear receptor subfamily 1 group I member 3 (Homo sapiens) (Q14994 whole entry, looked up): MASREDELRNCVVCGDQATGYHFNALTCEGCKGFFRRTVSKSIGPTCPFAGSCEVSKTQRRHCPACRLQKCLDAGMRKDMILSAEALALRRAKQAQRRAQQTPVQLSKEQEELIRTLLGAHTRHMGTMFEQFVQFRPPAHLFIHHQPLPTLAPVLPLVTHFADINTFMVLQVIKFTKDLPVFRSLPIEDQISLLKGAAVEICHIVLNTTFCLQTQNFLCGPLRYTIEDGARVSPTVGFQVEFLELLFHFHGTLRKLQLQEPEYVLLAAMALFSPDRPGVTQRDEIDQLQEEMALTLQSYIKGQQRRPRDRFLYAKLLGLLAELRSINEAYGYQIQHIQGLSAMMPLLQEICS
Chain of Luciferin 4-monooxygenase (Photinus pyralis) (P08659 whole entry, looked up): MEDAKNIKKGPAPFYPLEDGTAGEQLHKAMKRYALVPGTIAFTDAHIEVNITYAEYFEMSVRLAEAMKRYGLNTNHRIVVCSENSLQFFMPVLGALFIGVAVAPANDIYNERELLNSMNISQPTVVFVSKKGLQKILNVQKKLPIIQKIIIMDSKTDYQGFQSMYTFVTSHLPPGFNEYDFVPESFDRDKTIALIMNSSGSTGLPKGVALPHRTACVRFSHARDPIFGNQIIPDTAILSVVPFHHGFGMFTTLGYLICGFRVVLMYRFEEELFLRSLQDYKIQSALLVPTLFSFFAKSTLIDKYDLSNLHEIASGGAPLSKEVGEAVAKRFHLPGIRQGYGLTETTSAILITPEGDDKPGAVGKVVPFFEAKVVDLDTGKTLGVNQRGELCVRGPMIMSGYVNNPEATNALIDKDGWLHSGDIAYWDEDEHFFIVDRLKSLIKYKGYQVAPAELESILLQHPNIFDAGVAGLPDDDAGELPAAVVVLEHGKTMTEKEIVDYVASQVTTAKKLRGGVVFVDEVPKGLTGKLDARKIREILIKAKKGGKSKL

As to `O=[N+]([O-])CCO`, the Potency result in assay [1], in assay [2], in assay [3], in assay [4], in [5] and in assay [6] was “inactive” each time. The Potency entry in assay [7], in assay [8], in [9], in assay [10], in assay [12] and in assay [13] was “inactive” in each case. Also, the Potency entry in assay [15] and in assay [16] was “inactive” in each case. For the same compound, the call in assay [11] and in [17] was inactive. Further, in assay [14], the activity change, positive = activation is 1.1%.

Turning to `CNC(=O)O/N=C(/CSC)C(C)(C)C`, the Potency result in assay [1], in assay [2], in assay [3], in [4], in [5] and in [7] was “inactive” each time. Also, the Potency result in [18], in [10], in assay [12], in assay [15] and in [16] was “inactive” throughout. The compound was classed as inactive in [11], in [19] and in [17].

As for `CCOP(=S)(OCC)Oc1ccc(Cl)cc1Cl`, the Potency entry in assay [1], in assay [2], in assay [3], in assay [4], in [5] and in assay [7] was “inactive” throughout. Moreover, the Potency result in [18], in assay [10] and in assay [15] was “inactive” in each case. In assay [6], the Potency is 27.3 µM (active). Besides, the outcome in assay [19] and in assay [17] was inactive.

For `COC[C@@H](NC(C)=O)C(=O)NCc1ccccc1`, the Potency entry in [1], in assay [2], in assay [3], in [4], in [7] and in assay [8] was “inactive” each time. Besides, the Potency result in [9], in assay [18], in [10], in assay [12], in assay [13] and in [15] was “inactive” in each case. The result in [11] and in assay [17] was inactive. In assay [14], the activity change, positive = activation was 4.5% [at 42.5 µM].

Consider `Clc1cc2c(cc1Cl)Oc1cc(Cl)c(Cl)cc1O2`, for which the viability change, negative = cytotoxic in assay [1] is -2.52% [at 0.349 µM]; in assay [3] it was -0.641% [at 0.349 µM]; in [7], -1.69% [at 0.349 µM]. For the same compound, the activity change, negative = inhibition in assay [2] was -7.47% [at 0.435 µM]. For the same compound, the activity change, negative = cytotoxicity in assay [4] is -2.86% [at 0.349 µM]; in assay [10], -17.7% [at 0.29 µM]; in [12], -1.16% [at 0.582 µM]; in assay [15], -2.29% [at 0.29 µM]. In addition, in assay [5], the activity, negative = inhibition is 103% [at 0.349 µM]. The activation was 10.3% [at 0.349 µM] in assay [18] and -1.24% [at 0.291 µM] in assay [19]. Further, the activation (H2AX phosphorylation) in assay [11] was -2.07% [at 0.582 µM]. Besides, the cytotoxicity in assay [17] was -18% [at 0.29 µM].

Turning to `CC(C)(C)C(=O)C(Cl)Cl`, the Potency entry in assay [1], in assay [2], in [3], in assay [4], in assay [5] and in assay [7] was “inactive” in each case. Further, the Potency entry in assay [18], in assay [10], in assay [12], in assay [15] and in [16] was “inactive” each time. Moreover, the outcome in assay [11], in assay [19] and in assay [17] was inactive.

For the compound `COC1=CC(=O)O[C@@H](/C=C/c2ccccc2)C1`, the Potency entry in assay [1], in assay [2], in [3], in [4], in assay [7] and in assay [8] was “inactive” in each case. In addition, the Potency entry in assay [18], in assay [10], in assay [13], in assay [15] and in assay [16] was “inactive” in each case. The outcome in [11] and in [17] was inactive. Also, the activity change, positive = activation in assay [14] is 12.9%.

Consider `CCN[C@@H](C)Cc1ccccc1`, for which the Potency result in assay [1], in assay [2], in [3], in assay [4], in assay [7] and in assay [8] was “inactive” throughout. Moreover, the Potency result in assay [9], in assay [18], in assay [10], in assay [12], in assay [13] and in [15] was “inactive” in each case. Further, the compound was classed as inactive in assay [11] and in [17]. Further, the activity change, positive = activation in assay [14] was 9.72%.

Turning to `O=C/C=C/c1ccco1`, the Potency result in assay [1], in assay [2], in [3], in [4], in [5] and in assay [6] was “inactive” each time. The Potency entry in [7], in [10], in assay [12] and in assay [15] was “inactive” in each case. Moreover, the call in assay [11], in assay [19] and in [17] was inactive.

`CC(C)(C)NC[C@H](O)c1ccc(O)cc1Cl`: the Potency entry in [1], in assay [2], in assay [3], in assay [4], in [7] and in [8] was “inactive” in each case. Moreover, the Potency entry in assay [9], in assay [10], in assay [12], in [13], in assay [15] and in assay [16] was “inactive” each time. The Potency in [18] was 0.0084 µM (active). For the same compound, the call in assay [11], in [19] and in assay [17] was inactive. In addition, the activity change, positive = activation in assay [14] was 0.107% [at 42.5 µM].
